G9a block: G9a (human) methyltransferase inhibition; Q96KQ7; Potency, µM (highest dose often 102 µM), usual class: inhibitors; AID 504332; G9a H3K9 monomethylation, AlphaScreen, 2 h; 8.8% of 350,000 active; also: nearly all actives have a fitted effect of over 75% in size
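AlphaScreen read-out: biotin-H3K9 peptide (500 nM) methylation by 20 nM enzyme with 20 uM SAM, 2 h at room temperature after 15 min compound preincubation; anti-monomethyl H3K9 antibody plus donor/acceptor beads, 10 min dark.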
JMJD2A Tudor inh: JMJD2A Tudor domain (human) inhibition; 4.4% of 390,000 active; Potency, µM (series often up to 114 µM), most hits filed as inhibitors; O75164; AID 504339; AlphaScreen JMJD2A-Tudor / H3K4me3 peptide binding; also: nearly all actives have a fitted effect of over 50% in size
HP1b chromo inh: blocks HP1-beta chromodomain binding to methylated histone tails | P83916 | AlphaScreen HP1-beta / biotin-H3K9me3 peptide binding | Potency, µM (doses to about 114 µM), hits mostly inhibitors | 0.56% of 390,000 active | AID 540317; also: nearly all actives have a fitted effect of over 70% in size
Target sequence (P83916 whole entry, looked up): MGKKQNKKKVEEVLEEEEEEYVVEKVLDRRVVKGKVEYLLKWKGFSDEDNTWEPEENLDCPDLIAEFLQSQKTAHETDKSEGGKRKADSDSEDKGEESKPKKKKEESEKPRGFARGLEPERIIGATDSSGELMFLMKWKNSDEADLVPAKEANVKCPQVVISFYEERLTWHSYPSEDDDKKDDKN
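Compound inhibition of the preformed complex between 50 nM HP1-beta and 50 nM biotinylated H3K9me3 peptide was read by AlphaScreen. Buffer was PBS pH 7.4 with 0.01% Tween-20. Incubations ran 30 min at room temperature, with 10 ug/mL donor/acceptor beads.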
VDR inh: vitamin D3 receptor (human) inhibition; Potency, µM, usual class: inhibitors; VDR-SRC2-3 peptide fluorescence polarization, 2 h; P11473; AID 504847; 0.93% of 400,000 active
Target sequence (P11473 whole entry, looked up): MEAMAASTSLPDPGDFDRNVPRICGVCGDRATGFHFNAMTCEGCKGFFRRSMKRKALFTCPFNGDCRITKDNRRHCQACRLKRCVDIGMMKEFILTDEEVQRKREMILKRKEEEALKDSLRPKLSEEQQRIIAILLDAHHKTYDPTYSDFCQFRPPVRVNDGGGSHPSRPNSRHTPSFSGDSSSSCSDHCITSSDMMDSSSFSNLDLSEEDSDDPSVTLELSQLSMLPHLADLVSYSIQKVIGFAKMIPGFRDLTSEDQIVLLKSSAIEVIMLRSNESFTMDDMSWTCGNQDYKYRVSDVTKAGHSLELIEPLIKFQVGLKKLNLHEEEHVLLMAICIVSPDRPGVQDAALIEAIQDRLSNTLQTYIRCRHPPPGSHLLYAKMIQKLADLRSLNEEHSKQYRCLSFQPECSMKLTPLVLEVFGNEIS
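Fluorescence polarization assay measuring small-molecule disruption of VDR binding to the coregulator peptide SRC2-3. Compounds were pin-transferred (23 nl) into the reagent mix and incubated 2 h at room temperature before reading.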
BAZ2B inh: BAZ2B (human) inhibition; Q9UIF8; AlphaScreen BAZ2B-H3K14Ac peptide displacement; Potency, µM (top dose mostly 114 µM), most hits filed as inhibitors; 4.4% of 360,000 active; AID 504333; also: nearly all actives have a fitted effect of over 60% in size
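Compounds, titrated to a top concentration of 110 uM, were incubated 30 min at room temperature with preformed BAZ2B/acetyl-K14 H3 peptide complex (50 nM each). Proximity signal was measured by AlphaScreen after 20 min with beads.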
PLK1 PBD inh: PLK1 (human) polo-box domain binding inhibition. Plk1 PBD binding of FITC phosphopeptide, fluorescence polarization. Potency, µM, most hits filed as inhibitors. 2.8% of 360,000 active. AID 720504; also: series mostly up to about 57 µM; nearly all actives have a fitted effect of over 65% in size
Numbers stand for hits; – = inactive; ? = inconclusive; · = not tested or not shown; ! = a repeat was not active; [ ] = another dose, or the depositor's remark. Most compounds without a hit are left out; they make up all but 11% or so of the library. Calls follow the shape of the dose curve; as a rule, active = well fitted curve in the direction sought with a large enough effect; inconclusive = small, poorly fitted or top-dose-only effect, or another doubt; inactive = no such curve, though single readings can be large; an effect the other way counts as inactive or inconclusive.

SMILES | G9a block | JMJD2A Tudor inh | HP1b chromo inh | VDR inh | BAZ2B inh | PLK1 PBD inh
CCN1C(=O)NC(=O)/C(=C\c2ccc(N3CCOCC3)cc2OC)C1=O | – | · | · | · | – | ·
COc1cccc(CCNCc2cccc(C(F)(F)F)c2)c1 | 10µM | 2.5µM | ? | – | 56µM | –
C#CCOCCOCCOCCNc1nc(N2CCN(C(=O)CCCCCCCCCCNC(=O)[C@H]([C@@H](C)CC)n3cc(CCCCN=C(N)N)nn3)CC2)nc(N2CCN(C(=O)CCCCCCCCCCNC(=O)[C@H](CO)n3cc(CCCCCN)nn3)CC2)n1 | –[2.33 µM] | 56µM | ? | – | 50µM | –
Cc1oc(-c2ccccc2Cl)nc1CN1C(=O)CN=C(c2ccccc2)c2ccccc21 | 40µM | ? | – | – | ? | –
CN(C)C(=S)SC(=S)N(C)C | 2.5µM | · | · | 28µM | · | ·
CC(C)c1ccc(N2C(=O)NC(=O)/C(=C/C=C/c3ccco3)C2=O)cc1 | 50µM | ? | – | – | ? | 0.67µM
CC1=NN(c2ccccc2)C(=O)/C1=C/c1c(O)[nH]c(=S)[nH]c1=O | ? | 79µM | – | ? | ? | –
Cc1ccc(-n2c(/C=C\c3ccc(F)c(F)c3)nc3ccccc3c2=O)c(C)c1 | – | – | – | – | – | ·
O=c1c2ccccc2nc(CN2CCCCCC2)n1-c1ccc(F)cc1 | 28µM | – | – | ? | – | –
CCCCN1C(=O)/C(=C/c2ccc(N(C)C)cc2)C(=O)N(Cc2ccco2)C1=O | –[12.7 µM] | ? | – | – | ? | ?
CCN(CC)c1ccc(/C=C2/C(=O)NC(=O)N(CC3CCCO3)C2=O)cc1 (centres undefined) | · | – | – | – | ? | ?
COc1cccc(/C=C/c2nc3ccccc3c(=O)n2-c2ccc(Cl)cc2)c1OC | – | – | – | – | – | ·
CC(=O)[C@H]1CCC2C3CC[C@H]4C[C@@H](O)CC[C@]4(C)C3CC[C@@]21C (some centres undefined) | · | – | – | – | · | –
COc1ccc(S(=O)(=O)Nc2ccccc2OC)cc1N=Nc1c(O)[nH]c(=S)[nH]c1=O | · | ? | ? | – | · | –
CCN(CC)C(=O)c1ccc(NC(=O)CSc2nnnn2-c2cc(OC)ccc2OC)cc1 | –[12.7 µM] | – | – | – | – | –
Cc1ccc(CN2CCN(C)CC2)c(C)c1 | –[12.7 µM] | – | – | – | – | –
COc1cccc(-n2c(/C=C/c3cccc(C)c3)nc3ccccc3c2=O)c1 | – | – | – | – | – | ·
O=C1NC(=O)N(Cc2ccc(F)cc2)C(=O)/C1=C\C=C\c1ccco1 | 40µM | –[11.4 µM] | – | ? | 56µM | ?
CC(c1ccccc1)n1cncc1C(=O)N1CCCC1=O (centres undefined) | 50µM | ? | – | – | ? | –
CCN(CC)c1ccc(N=Cc2c(O)n(-c3ccc(OC)cc3)c(=O)[nH]c2=O)cc1 | 50µM | – | – | – | – | ?
CC1=NN(c2ccccc2)C(=O)C1/C=C1\C(=O)NC(=O)N(c2cc(C)cc(C)c2)C1=O (centres undefined) | ? | – | – | – | ? | –
CCc1ccc(CNCCc2ccc(F)cc2)cc1 | – | – | – | – | – | –
Cc1ccc(N2C(=O)NC(=O)/C(=C/C=C/c3ccco3)C2=O)cc1 | ? | – | – | 25µM | – | ?
CC(C)OP(=O)(OC(C)C)C(Nc1ccc([N+](=O)[O-])cc1)c1cccc([N+](=O)[O-])c1 (centres undefined) | – | ? | – | – | – | –
CN1C(=S)CN=C(c2ccccc2)c2cc(Cl)ccc21 | –[12.7 µM] | · | · | ? | · | ·
SMILES | G9a block | JMJD2A Tudor inh | HP1b chromo inh | VDR inh | BAZ2B inh | PLK1 PBD inh
Cc1ccc(N2C(=O)NC(=O)C(CCc3ccccn3)(Cc3cccc(Cl)c3Cl)C2=O)cc1 (centres undefined) | – | – | – | – | – | –
CC(C)CCNC(=O)Cn1c(=O)oc2cc(S(=O)(=O)N3CCc4ccccc43)ccc21 | ? | – | – | – | – | –
Nc1nc2[nH]c(=O)cnc2c(=O)[nH]1 | –[12.7 µM] | · | · | – | · | ·
O=[N+]([O-])NC1=NCCN1Cc1ccc(Cl)nc1 | · | ? | – | ? | – | 27µM
CCc1ccc(N2C(=O)NC(=O)/C(=C\C=C\c3ccco3)C2=O)cc1 | – | – | – | ? | 45µM | 1.3µM
COc1ccc(Nc2cc(C)c3cc(NC(=O)c4ccccc4Cl)ccc3n2)cc1 | ? | ? | – | – | – | ·
O=c1c2ccccc2nc(/C=C\c2cccc(Br)c2)n1-c1ccc(O)cc1 | – | – | – | – | – | ·
CN1C(=O)N(C)C(=O)C2(Cc3ccccc3N3CCOCC32)C1=O (centres undefined) | –[12.7 µM] | – | – | – | – | –
N#Cc1cc2c(nc1SCC(=O)Nc1ccc(F)c(Cl)c1)C1CCN2CC1 | – | – | – | – | – | ·
O=C(O)CF | · | · | · | – | · | ·
CCCCCCCCCCCCCCCCOC[C@@H](O)COP(=O)([O-])OCC[N+](C)(C)C | – | · | · | – | · | ·
O=C(CSc1nnnn1-c1ccccc1)Nc1ccc(N2CCOCC2)c(Cl)c1 | 13µM | – | – | – | – | –
CC(O)C(C)OC(=O)[C@@H]1C[C@@H]2c3cccc4c3c(cn4C(C)C)C[C@H]2N(C)C1 (some centres undefined) | 45µM! | · | · | – | · | ·
COc1ccc(/C=C2/C(=O)N(c3ccccc3)N=C2C)cc1 | · | 20µM | 50µM | 89µM | · | 3.8µM
CCC(=NCCN1CCOCC1)c1c(O)n(-c2ccccc2C)c(=O)[nH]c1=O | 28µM | – | – | – | – | –
O=C1C(Cl)=C(Cl)C(=O)C(Cl)=C1Cl | ? | · | · | 0.71µM | · | ·
COc1ccc(OC)c(CCNCc2c(C(=O)O)c(C)n(Cc3ccc(F)cc3Cl)c2C)c1 | – | ? | – | – | 50µM | ·
CCCCn1c(O)c(C(C)=NCCN2CCOCC2)c(=O)[nH]c1=O | 22µM | – | – | – | – | –
O=[N+]([O-])O[C@H]1CO[C@H]2[C@H]1OC[C@@H]2O[N+](=O)[O-] | –[21.5 µM] | · | · | – | · | ·
Cc1ccc(Cl)cc1N1CCN(C(=O)C2CCN(Cc3nc(-c4ccc(Cl)cc4)oc3C)CC2)CC1 | ? | ? | – | – | 8.9µM | ·
CCc1ccc(CN2CCN(Cc3ccc(SC)cc3)CC2)cc1 | 3.5µM | ? | ? | – | 40µM | –
C[n+]1cccc(C(=O)N/N=C/c2ccc3c(c2)OCO3)c1 | ? | – | – | – | 50µM | –

Bioassay records (PubChem)
